Laboratory results taken from PubChem BioAssay AID720513 (Broad Institute, 2013).
Hit rate of the full screen: of about 2,100 compounds, about 480 (23%) were called active. Another 5% or so got no clear call; they are omitted.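 How the source made its calls: active means fitted curve reaches 40% activation at or below the top valid concentration, in every replicate test; inconclusive means replicate tests disagree on the call; inactive means the rest, including activity in the opposite direction.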 These entries were drawn from the full list. Measured potencies and affinities stand elsewhere.

Experiment: PGC1a acetylation increase, cellular AlphaLISA – cell-based, cherry-picked samples, set 6, dose response (AID 720513);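 further: cells made to overexpress flag tagged PGC1a plus GCN5 acetyltransferase by viral infection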
Conditions: U2OS PGC1a acetylation AlphaLISA, overnight, 0 = neutral, -100 = inhibitor control; series mostly up to 19.5 µM

outcome, inactive:
CSCCC(NC(=O)OC(C)(C)C)C(=O)Oc1ccc2c(=O)c(-c3ccc4c(c3)OCCO4)coc2c1 (stereo not given)
O=C(C1CCCO1)N1CCN(Cc2c(O)ccc3ccccc23)CC1 (stereo not given)
C[C@@H]1CCCCO[C@H](CN(C)Cc2ccc(C(F)(F)F)cc2)[C@H](C)CN([C@@H](C)CO)C(=O)c2cc(NC(=O)NC3CCCCC3)ccc2O1
COc1ccc(CN(Cc2cccn2C)S(=O)(=O)c2ccccc2)cc1
COc1cccc(-c2noc(C3CCCN(C(=O)Cc4ccccc4)C3)n2)c1 (stereo not given)
C[C@H]1CN([C@@H](C)CO)S(=O)(=O)c2ccc(Br)cc2O[C@H]1CN(C)S(C)(=O)=O
C[C@H](CO)N1C[C@H](C)[C@H](CN(C)Cc2ccccc2)Oc2cc(Br)ccc2S1(=O)=O
COc1ccccc1C(NC(C)=O)c1cc(Cl)c2cccnc2c1O (stereo not given)
CC(=O)c1cccc(-c2ccnc3c2CC(C(=O)NCc2ccco2)O3)c1 (stereo not given)
CC(c1ccco1)N(C(=O)c1cc(Cl)cc(Cl)c1)c1ccccn1 (stereo not given)
Cc1ccc(CN(C(=O)Cn2nnc3ccccc32)C(C(=O)NCc2ccco2)c2cccs2)cc1 (stereo not given)
C[C@H](CO)N1C[C@H](C)[C@H](CN(C)S(=O)(=O)c2cn(C)cn2)OCCCC[C@H](C)Oc2ccc(NC(=O)Nc3cccc4ccccc34)cc2C1=O
Clc1ccc(C(c2ccccc2Cl)C(Cl)Cl)cc1 (stereo not given)
CC(C)Cc1nn2c(=O)cc(O)nc2s1
Cc1ccc(S(=O)(=O)C(NC(=O)c2ccccc2)=C(Cl)Cl)cc1
Cc1ccc(C(CC(=O)O)NC(=O)CCNC(=O)c2ccco2)cc1 (stereo not given)
Cc1cc(OCC(=O)O/N=C(\N)c2ccccc2)cc(C)c1Cl
CC(C)CC#Cc1ccc2c(c1)O[C@H](CN(C)Cc1ccccc1)[C@@H](C)CN([C@H](C)CO)S2(=O)=O
COc1cc(-c2cnc3c(NC=O)cc(-c4ccccc4)cn23)cc(OC)c1OC
COc1cc(-c2cnc3c(NC=O)cc(-c4ccccc4Cl)cn23)cc(OC)c1OC
O=C(O)c1cccc(N2C(=O)CSC2c2c(F)cccc2Cl)c1 (stereo not given)
Cc1cc(C)c(NC(=O)c2ccc(S(=O)(=O)N(C)C)cc2)c(C)n1
CN(C)c1ncnc2c1ncn2C1OC(CO)C(O)C1O (stereo not given)
OC[C@@H]1CN(Cc2ccccc2)C[C@H](n2cnc3c(NCc4ccco4)ncnc32)O1
CS(=O)(=O)N1CCCC(C(=O)NCc2ccccn2)C1 (stereo not given)
COc1ccc(CN(C)C[C@@H]2OCCCC[C@H](C)Oc3ccc(NS(C)(=O)=O)cc3C(=O)N([C@@H](C)CO)C[C@@H]2C)cc1
C[C@@H]1CN([C@H](C)CO)C(=O)c2cc(C#CC(C)(C)O)cnc2O[C@H]1CN(C)C(=O)c1ccccc1F
Cc1noc(C)c1NC(=O)N(C)C[C@H]1Oc2c(NC(=O)c3nc4ccccc4s3)cccc2C(=O)N([C@H](C)CO)C[C@H]1C
COc1ccc(S(=O)(=O)N(C)C[C@H]2Oc3c(NS(=O)(=O)c4ccc(C)cc4)cccc3C(=O)N([C@H](C)CO)C[C@H]2C)cc1
Cc1ccc(-c2cnc3c(c2)C(=O)N([C@@H](C)CO)C[C@@H](C)[C@H](CN(C)C)O3)cc1
Cc1nn(C)c(C)c1N1C(=O)c2cccc3c(Br)ccc(c23)C1=O
CCC(=O)N1C[C@H](C)[C@@H](OC)CN(C)C(=O)c2cc(NC(=O)Nc3cccc(F)c3)ccc2OC[C@H]1C
C[C@H](CO)N1C[C@H](C)[C@@H](CN(C)Cc2ccc(Oc3ccccc3)cc2)Oc2ccc(N(C)C)cc2CC1=O
O=C(O)CSCC(=O)NCc1ccc(Cl)cc1Cl
Cc1cc(Br)ccc1NC(=O)CN(C)C(=O)CCSc1ccc(F)cc1
CC(=O)CS(=O)(=O)c1ccc(Oc2ccc(S(=O)(=O)CC(C)=O)cc2)cc1
Cc1ccc(S(=O)(=O)N2CCN(C(=O)N3CCOCC3)CC2)cc1C
COc1ccccc1N1CCN(c2ccc(-c3ccccc3)nn2)CC1
CCN(CC)C(=O)CSc1nnc(-c2cccnc2)n1Cc1ccccc1
Cn1c(CO)cnc1SCC(=O)c1ccc(Cl)cc1
Cc1ccc(S(=O)(=O)N[C@H]2C=C[C@@H](CC(=O)NCCN3CCCCC3)O[C@H]2CO)cc1
Cc1ccc(S(=O)(=O)NC2=NCCCCC2)cc1
Cc1ccc(S(=O)(=O)N[C@H]2C=C[C@H](CC(=O)NCCN3CCCCC3)O[C@H]2CO)cc1
Cc1ccc2c(Cl)cc(Cl)c(OCc3c(C)noc3C)c2n1
COc1ccc(-n2c(SCC#N)nnc2-c2cccnc2)cc1
COc1ccc(-c2cc(-c3ccccc3)c(C#N)c(S(C)=O)n2)cc1 (stereo not given)
O=C(CC(C(=O)O)c1c[nH]c2ccccc12)c1ccccc1 (stereo not given)
CN(NC(=O)c1ccccc1)C1=NS(=O)(=O)c2ccccc21
COc1ccc(-c2cc(C(F)(F)F)nc(S(C)(=O)=O)n2)cc1
C=CCNS(=O)(=O)c1cccc2cc(C(=O)O)c(O)cc12
O=C(C=Cc1ccccc1)CC(c1ccccc1)N1CCOCC1 (stereo not given)
CCCCOc1ccc(C(=O)C(CN2CCOCC2)c2ccccc2)cc1 (stereo not given)
COC(=O)COc1c(/C=C\c2nc(O)c([N+](=O)[O-])c(=O)[nH]2)cccc1OC
COc1cccc(C(=O)Nn2cnnc2)c1OC
Cc1ccc(N)cc1S(=O)(=O)N(C)C
COc1ccc(C(=O)NCCCSC)cc1OC1CCN(C(C)C)CC1
C[C@@H]1CN([C@@H](C)CO)C(=O)c2cc(-c3cccc(C#N)c3)cnc2O[C@H]1CN(C)C(=O)c1ccccn1
Cc1cc(C)c(C#N)c(N2CCN(c3ccccc3)CC2)n1
Cc1cc(S(=O)(=O)Nc2ccc3ccccc3c2)c(C)s1
C=CS(=O)(=O)N(Cc1ccccc1Br)[C@H](CO)Cc1ccccc1
C=CCSc1nccc(-c2cc(Cl)sc2Cl)n1
O=C1C(Cl)=C(N2CCOCC2)C(=O)N1CCc1ccccc1
O=C(CCC1CCCN(C(=O)c2cc(C3CC3)[nH]n2)C1)N1CCN(c2ccccn2)CC1 (stereo not given)
CN(C)c1ccnc2sc(C(N)=O)c(N)c12
Cc1noc(C)c1S(=O)(=O)N(C)C[C@H]1Oc2ccc(NS(=O)(=O)c3cccs3)cc2C(=O)N([C@H](C)CO)C[C@H]1C
Nc1cc(N)nc(SCC(=O)Nc2ccccc2N2CCOCC2)n1
CCOC(=O)CS(=O)(=O)c1nc(-c2ccccc2)cc(C(F)(F)F)n1
CCOc1ccc(/C=C/C(=O)Oc2ccccc2)cc1
CSc1cccc(N2CC(C(=O)NCCN3C(=O)S/C(=C\c4cccnc4)C3=O)CC2=O)c1 (stereo not given)
CN(C)C(=O)C[C@@H]1CC[C@@H]2[C@H](COC[C@@H](O)CN2C(=O)C2CCOCC2)O1
CC(C)C#Cc1ccc([C@@H]2[C@H]3CN(C(=O)NC4CCCC4)CC(=O)N3[C@H]2CO)cc1
Cc1ccccc1OCC(=O)OCC(=O)NCc1ccc2c(c1)OCO2
CC(=O)Nc1cccc(-c2ccnc3c2CC(C)(C(=O)Nc2ccc4c(c2)OCO4)O3)c1 (stereo not given)
O=C(CN(Cc1ccc2c(c1)OCO2)C(=O)CNS(=O)(=O)c1ccccc1)NCc1ccco1
Cn1c(SC2=CS(=O)(=O)c3ccccc32)nc2ccccc21
CCOC(=O)CNC(=O)OC1CCN2Cc3ccccc3N=C12 (stereo not given)
CN(C)CCNc1oc(COc2ccc(-c3ccccc3)cc2)nc1C#N
C[C@H](CO)N1C[C@H](C)[C@@H](CN(C)C(=O)c2ccccn2)Oc2ncc(-c3cccc(C#N)c3)cc2C1=O
Cc1nc(N(CCO)C2CCCCC2)c2nnn(Cc3ccccc3)c2n1
C[C@H](NC(=O)C[C@H]1CC[C@@H](NC(=O)C2CC2)[C@H](CO)O1)c1ccccc1
C[C@@H]1CCCCO[C@@H](CN(C)C(=O)c2ccncc2)[C@@H](C)CN([C@H](C)CO)C(=O)c2cc(NC(=O)CCCCCC(=O)Nc3ccccc3N)ccc2O1
O=C(CSc1nc2cc(Cl)ccc2s1)NCC1CCCO1 (stereo not given)
CN1CCN(C(=O)C[C@@H]2CC[C@@H]3[C@H](COC[C@H](O)CN3CC3CCCCC3)O2)CC1
COc1ccccc1CNC(=O)C[C@@H]1CC[C@@H]2[C@H](COC[C@H](O)CN2C(=O)Nc2ccc(Cl)cc2)O1
Cc1ccc(Nc2nc(-c3c(C)nc4ncccn34)cs2)cc1
Cc1cnc(NC(=O)c2nn(C)cc2[N+](=O)[O-])s1
C[C@@H]1CN([C@H](C)CO)C(=O)c2cc(NC(=O)Nc3ccc(F)cc3)ccc2O[C@@H](C)CCCCO[C@@H]1CN(C)C(=O)NC1CCCCC1
CCCc1nc2c(=O)n(C)c(=O)nc-2n(C)n1
COc1ccccc1N=C1NC(=O)/C(=C/c2ccc(N(C)C)cc2)S1
O=C1/C(=C/c2ccccc2[N+](=O)[O-])COc2ccccc21
O=C1C=CCCN1C(=O)/C=C/c1ccccc1Cl
Cn1nc(C(C)(C)C)cc1NC(=O)C1(C)CCN1C(=O)C1(c2ccccc2)CCCC1 (stereo not given)
COc1ccc(-c2onc(C)c2-c2ccc(C(=O)OC(C)C)o2)c(O)c1
N#Cc1ccc(CCc2ccccc2)[nH]c1=O
NS(=O)(=O)c1ccc(-c2ccc(/C=C3\C(=O)Nc4cc(Cl)ccc43)o2)cc1
